# Many of the other results were omitted from the sample, so the strongest signals are more common in it than they were.
# B1: Epa1-NP-mutant-E227G (Candida glabrata), Q6VBJ0 (protein)
# chain: MILNPALFLNKCVCIYTTLILLLLTNGGYATSSNDISLASKDPTTFPLGCSPDITTPKKGLSMELYSYDFRKKGSYPCWDAAYLDPNYPRTGYKSHRLLAKVDGVTGNINFYYHATKGCTPQLGHLPASYNYPKPLTMTNFTMLLYGYFRPKVTGFHTFTISADDLLFVNFGAGNAFDCCRRDSSADHFGNYQAYAIWGSKTAKDELTVHLDAGVYYPIRLFYNNRGYDGALSFTFKTESNENTVSDFSEYFFSLDDTEEGCPGLISYDSSCASVKTSKIIGIDYHTETPNENLVPITKTIYHLGIPCTGTTTTPLCGSGFYDPLANKCVTINTSSTSSVTKTTSHTTSKEVSFHSSISSQKTLIPKSIPSPYGPIKSQSIPTEMETSSEISSSEYAFSDVISTPSHSPYTKKHSSLNSSSYTSTVIHSLTSYSISQGIFSTSLSEQNITSKSSTDKFSTATSMSNNITQSSIIISQFSTNNENYTTTSMHTSSDKISTETLNNSISTTTSILFSNSSTILKNNTTIISSDKDTHYHPVNPTIVCSTNKTEIICASITQPSISNSNNHWSSSVLKFNSTTVRSTLPSSAGSNETSINVPFSSSTESNTSTSSTSTSNSKMVRSTLPSSAGSNETSISVPFSSSTESNTSTSSTSTSNSKMVRSTLPSSAGSNETSINVPFSSSTESNTSTSSTSTSNSKTVRSTPFSSAGIIMTSLSQRNNKSASSYASSNSKCYNTADSCRKVHSTPSYLLTSSYTSEGVDYDCSLVSTKLKINDTNCVNNKHTTKSCLKTSVTTTIPTLEIKTARKSSSNTIGLHSYPTSSPNKSISSAPIIGYISSFKTIKTASPSYQTSDLTTITTITSLNNPGSTAVENTHESNDKSRKTSSNDISSKHSVIKETKDAVESSNKSHQTNTLKCSSIIIASSSHNSYESLGGTTLTLTLSKVYSPQNNDTLPFLEISEVNPSRTVLPESSKMMQYLTSTEERNKTARNTIATNIVSISTFHFEGEGNAIRMGYTQLLLMLIGIIVMNIGT
# Experiments:
# Assay in all cases: glycan array binding signal (z-score within array); higher = stronger binding
# Conditions in all cases: glycan notation: IUPAC condensed, linker removed; mutation: E227G
# [1] = target: Neu5Ac(a2-6)Gal(b1-4)GlcNAc(b1-2)Man(a1-3)[Gal(b1-4)GlcNAc(b1-2)Man(a1-6)]Man(b1-4)GlcNAc(b1-4)GlcNAc
# Summary of the method: (§1)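 Columns mapping to the same glycan were averaged after glycan names were converted to IUPAC-condensed notation. The data come from 3228 arrays in the Consortium for Functional Glycomics database, limited to those with an available protein sequence. Binding is reported as a within-array Z-score averaged across arrays of one protein sequence and across linkers.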
# [2] = target: Neu5Ac(a2-6)Gal(b1-4)GlcNAc(b1-2)[Neu5Ac(a2-6)Gal(b1-4)GlcNAc(b1-4)]Man(a1-3)[GlcNAc(b1-4)][Neu5Ac(a2-6)Gal(b1-4)GlcNAc(b1-4)Man(a1-6)]Man(b1-4)GlcNAc(b1-4)GlcNAc
# Summary of the method: as §1
# Neu5Ac(a2-8)Neu5Ac = target: Neu5Ac(a2-8)Neu5Ac
# Summary of the method: as §1
# [3] = target: Neu5Ac(a2-8)Neu5Ac(a2-3)[Gal(b1-3)GalNAc(b1-4)]Gal(b1-4)Glc
# Summary of the method: as §1
# [4] = target: Neu5Ac(a2-8)Neu5Ac(a2-8)Neu5Ac
# Summary of the method: as §1
# [5] = target: Neu5Ac9Ac(a2-3)Gal(b1-3)GlcNAc
# Summary of the method: as §1
# [6] = target: Neu5Gc(a2-6)Gal(b1-4)GlcNAc
# Summary of the method: as §1
# [7] = target: Neu5Gc(a2-8)Neu5Ac(a2-3)Gal(b1-4)GlcNAc
# Summary of the method: as §1
binder,measurement,setting,value
B1,glycan array binding signal (z-score),[1],-0.187
same,glycan array binding signal (z-score),[2],-0.059
same,glycan array binding signal (z-score),Neu5Ac(a2-8)Neu5Ac,-0.302
same,glycan array binding signal (z-score),[3],0.176
same,glycan array binding signal (z-score),[4],-0.128
same,glycan array binding signal (z-score),[5],-0.253
same,glycan array binding signal (z-score),[6],-0.199
same,glycan array binding signal (z-score),[7],-0.226

# From the supplement of paper PMC8728848
